Experimental data as given in PubChem BioAssay AID1159580 (chemical genetic matrix, 2015).
Where “and” joins values, the source holds several entries; their conditions need not be identical. Identical values can stand only once. The campaign covered roughly 5,500 compounds. About 2,000 (36%) were called active. About 18% were inconclusive and are not listed. Rule as the data show it: active = normalized growth mostly below about 0.91 (no sharp cut-off); inconclusive = no clear call, values can overlap the other calls; inactive = mostly above about 0.92. Some of the results follow.

Assay: chemical genetic growth profiling, strain panel (AID 1159580);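 also: tested at 20 µM; growth read once vehicle control cultures reached saturation at 30 °C; 1 = growth at the plate median or of vehicle wells; lower values mean less growth of the strain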
Conditions: S. cerevisiae deletion strains, growth OD

Measured: normalized growth

CN(C)CCC(c1ccc(Br)cc1)c1ccccn1 (centres undefined)
inactive: locus YAL013W, strain DEP1, hits give low values 0.982 and 1 | locus YAL021C, strain ccr4, hits give low values 0.958 | locus YAL026C, strain drs2, hits give low values 0.996 | locus YAL030W, strain snc1, hits give low values 0.975 | locus YAL040C, strain CLN3, hits give low values 1.11 | locus YBL061C, strain skt5, hits give low values 0.991 | locus YBR009C, strain hhf1, hits give low values 0.999 | locus YBR021W, strain FUR4, hits give low values 0.975 | locus YBR023C, strain chs3, hits give low values 0.993 | locus YBR171W, strain sec66, hits give low values 0.974 | locus YBR229C, strain ROT2, hits give low values 0.978 | locus YBR231C, strain swc5, hits give low values 0.983 | locus YBR279W, strain paf1, hits give low values 0.976 | locus YCL011C, strain gbp2, hits give low values 0.97 | locus YCL016C, strain dcc1, hits give low values 0.979 | locus YCL029C, strain bik1, hits give low values 0.979 | locus YCL061C, strain MRC1 (second series), hits give low values 1 | locus YCL069W, strain vba3, hits give low values 0.985 | locus YCR088W, strain abp1, hits give low values 0.983 | locus YDL005C, strain med2, hits give low values 0.975 | locus YDL035C, strain GPR1, hits give low values 0.991 | locus YDL040C, strain nat1, hits give low values 0.967 | locus YDL074C, strain BRE1, hits give low values 0.952 | locus YDL101C, strain DUN1, hits give low values 0.984 | locus YDL134C, strain PPH21, hits give low values 0.983 | locus YDL185W, strain tfp1, hits give low values 0.998 | locus YDL192W, strain arf1, hits give low values 0.997 | locus YDR001C, strain nth1, hits give low values 0.974 | locus YDR069C, strain doa4, hits give low values 0.929 | locus YDR101C, strain arx1, hits give low values 0.967 | locus YDR137W, strain rgp1, hits give low values 1.01 | locus YDR150W, strain NUM1, hits give low values 0.997 and 1.01 | locus YDR159W, strain sac3, hits give low values 0.962 | locus YDR162C, strain NBP2, hits give low values 0.991 | locus YDR195W, strain ref2 0.96 | locus YDR297W, strain sur2, hits give low values 0.973 | locus YDR318W, strain mcm21, hits give low values 0.985 | locus YDR334W, strain swr1, hits give low values 0.956 | locus YDR335W, strain msn5, hits give low values 0.992 | locus YDR388W, hits give low values 0.99 | locus YDR392W, strain spt3, hits give low values 0.997 | locus YDR502C, strain sam2, hits give low values 0.984 | locus YEL003W, strain gim4, hits give low values 0.969 | locus YEL037C, strain rad23, hits give low values 0.981 | locus YEL061C, strain CIN8 (second series), hits give low values 0.989 | locus YEL061C, strain CIN8, hits give low values 0.994 | locus YER002W, strain NOP16, hits give low values 1.01 | locus YER015W, strain faa2, hits give low values 0.992 | locus YER016W, strain bim1, hits give low values 0.935 | locus YER110C, hits give low values 0.985 | locus YER111C, strain swi4, hits give low values 0.977 | locus YER155C, strain BEM2 (second series), hits give low values 1 | locus YER155C, strain BEM2, hits give low values 0.959 | locus YER167W, strain BCK2, hits give low values 0.992 | locus YFR010W, strain ubp6, hits give low values 0.986 | locus YGL078C, strain dbp3, hits give low values 0.987 | locus YGL086W, strain mad1, hits give low values 1 | locus YGL167C, strain pmr1, hits give low values 0.988 | locus YGL173C, strain kem1, hits give low values 0.975 | locus YGL227W, strain vid30, hits give low values 0.985 | locus YGL240W, strain doc1, hits give low values 0.995 | locus YGL248W, strain PDE1, hits give low values 0.974 | locus YGL253W, strain hxk2, hits give low values 0.991 | locus YGR078C, strain PAC10, hits give low values 0.992 and 1.01 | locus YGR135W, strain pre9, hits give low values 0.977 | locus YGR229C, strain SMI1, hits give low values 0.987 | locus YGR252W, strain gcn5, hits give low values 1.04 | locus YHR013C, strain ard1, hits give low values 0.956 | locus YHR027C, strain rpn1, hits give low values 0.952 | locus YHR030C, strain SLT2, hits give low values 0.992 and 0.989 | locus YHR079C, strain IRE1 (second series), hits give low values 0.99 | locus YHR079C, strain IRE1, hits give low values 0.99 | locus YHR094C, strain hxt1, hits give low values 0.994 | locus YHR129C, strain ARP1, hits give low values 0.986 | locus YHR142W, strain chs7, hits give low values 0.995 | locus YHR200W, strain rpn10, hits give low values 0.984 | locus YIL066C, strain RNR3, hits give low values 0.989 | locus YIL073C, strain SPO22, hits give low values 1.04 | locus YIL125W, strain kgd1, hits give low values 0.998 | locus YIR030C, strain dcg1, hits give low values 0.985 | locus YJL092W, strain hpr5, hits give low values 0.967 | locus YJL095W, strain BCK1 (second series), hits give low values 0.972 | locus YJL095W, strain BCK1, hits give low values 0.966 and 0.986 | locus YJL115W, strain asf1, hits give low values 0.941 | locus YJL129C, strain trk1, hits give low values 0.952 | locus YJL134W, strain LCB3, hits give low values 0.989 | locus YJL154C, strain vps35, hits give low values 0.955 | locus YJL164C, strain tpk1, hits give low values 0.991 | locus YJL166W, strain qcr8, hits give low values 0.973 | locus YJL168C, strain set2, hits give low values 0.993 | locus YJL187C, strain SWE1 (second series), hits give low values 0.978 | locus YJR043C, strain POL32, hits give low values 0.983 | locus YJR066W, strain TOR1, hits give low values 0.967 | locus YJR075W, strain HOC1, hits give low values 0.975 and 1.03
